Out of some 190,000 compounds screened, about 1,300 (0.68%) were called active. Rule as the data show it: active = inhibition above about 50%; inactive = the rest. This excerpt belongs to a sample that is enriched for actives.

For the assay, the target named is Mannose-6-phosphate isomerase (Homo sapiens) (UniProt P34949). Briefly: human PMI inhibitors, high substrate, primary screen, biochemical, fluorescence intensity, high mannose 6-phosphate (AID 1220). Conditions: recombinant PMI enzyme, coupled fluorescence intensity; at 20 µM; stronger effect = higher value.
Chain of Mannose-6-phosphate isomerase (Homo sapiens) (P34949 whole entry, looked up): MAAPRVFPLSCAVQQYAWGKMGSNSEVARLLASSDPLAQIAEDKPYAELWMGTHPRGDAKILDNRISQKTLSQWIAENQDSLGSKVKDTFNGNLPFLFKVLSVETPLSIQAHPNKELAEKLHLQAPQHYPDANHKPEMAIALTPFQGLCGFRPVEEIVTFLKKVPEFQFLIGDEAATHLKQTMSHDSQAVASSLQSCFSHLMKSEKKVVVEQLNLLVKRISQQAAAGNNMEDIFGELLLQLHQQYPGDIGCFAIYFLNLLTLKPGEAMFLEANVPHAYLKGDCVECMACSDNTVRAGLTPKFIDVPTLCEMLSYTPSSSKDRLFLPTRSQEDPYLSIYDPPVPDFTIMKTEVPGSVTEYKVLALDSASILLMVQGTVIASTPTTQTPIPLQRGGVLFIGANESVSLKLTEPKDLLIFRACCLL
What is called inhibition is the change of the read-out against control, counted positive when it falls. In the case of `COC(=O)N/N=C/c1cc(Cl)c(OCc2ccc(F)cc2)c(OC)c1`, the inhibition was -6.1% (inactive).
As for `COC(=O)C1=C(C)N(Cc2ccco2)C(=O)/C1=C\c1ccc([N+](=O)[O-])cc1`, the inhibition was -22% (inactive).
Regarding `O=C(O)COc1ccccc1C(Nc1cccnc1)c1cc(Cl)c2cccnc2c1O` (stereo not drawn), the inhibition was 32% (inactive).
Under `Nc1ccccc1C(=O)N=Nc1[nH]c(N)c2ccccc12` stands 9.9% (inactive).
Consider `Cc1ccc2cccc(N=Cc3c(C)[nH]n(-c4ccccc4)c3=O)c2n1`, for which the inhibition is -9.8% (inactive).
To `COc1ccc(O)c(C=Nc2cc(NC(C)=O)c(Cl)cc2Cl)c1` belongs 19.4% (inactive).
To `CCCCCCn1c(=O)[nH]c2nc3cc(N)c(C)cc3nc2c1=O` belongs 49.7% (inactive); to `CC(/C=N\NC(=O)CN1CCN(Cc2ccccc2)CC1)=C\c1ccco1`, 9.7% (inactive).
For the molecule `O=c1c2ccccc2ncn1CCOc1ccccc1[N+](=O)[O-]`, the inhibition was -2.8% (inactive).
`CCOC(=O)c1c(NC(=O)CN2C(=O)c3ccccc3C2=O)sc(Cc2ccc3c(c2)OCO3)c1C`: the inhibition is 51.5% (active).
Take `CN(C)NC(=S)Nc1ccc2nc(-c3ccccn3)c(-c3ccccn3)nc2c1`: the inhibition is -38.7% (inactive).
As for `CN(C)c1ccc(C(CNS(=O)(=O)c2ccc3ccccc3c2)c2c[nH]c3ccccc23)cc1` (stereo not drawn), the inhibition was 13.6% (inactive).
Turning to `COc1ccc(CC(=O)NNC(=O)c2cccs2)cc1`, the inhibition was -0.3% (inactive).
On to `COc1ccccc1/C=N/NC1=NCCCCC1`, for which the inhibition was 0.4% (inactive).
With `O=C(NC1CCCCC1)C(c1cc2c(cc1[N+](=O)[O-])OCO2)N1CCCCC1` (stereo not drawn), the inhibition was 46.3% (inactive).
On to `Clc1ccc(CSc2ncnc3nc[nH]c23)cc1`, for which the inhibition is 3.6% (inactive).
To `CCOC(=O)C1Sc2[nH]c(=O)sc2C(c2ccc(Cl)cc2)C1C(=O)OCC` (stereo not drawn) belongs -88.8% (inactive).
Take `NC(=O)COC(=O)c1cccc(NS(=O)(=O)/C=C/c2ccccc2)c1`: the inhibition was 4.6% (inactive).
As for `CC(=O)N1C(=O)c2cccc3cccc(c23)C(=O)N1C(C)=O`, the inhibition was 7.9% (inactive).
For the molecule `Cc1cc2c(nn1)CCC/C2=N\O`, the inhibition is 4% (inactive).
As to `N#C/C(=C\c1ccc(N2CCOCC2)o1)c1nc2ccccc2[nH]1`, the inhibition was 45.8% (inactive).
`COCc1cc(/C=N\NC(=O)COc2ccc(Cl)cc2)ccc1OC`: the inhibition was -2% (inactive).
Turning to `O=C1CC(N2CCN(Cc3ccc4c(c3)OCO4)CC2)C(=O)N1CCc1ccccc1` (stereo not drawn), the inhibition was 4.8% (inactive).
On to `O=C(NCc1ccncc1)C1=NN(c2ccccc2)C(=O)CC1`, for which the inhibition is -91.4% (inactive).
Take `CC(=O)Nc1cccc(NC(=O)CSc2ccc3nnc(CCNC(=O)c4ccccc4)n3n2)c1`: the inhibition is 10.1% (inactive).
Take `COC(=O)c1ccc2c(c1)NC1=C(C(=O)CC(C)(C)C1)C(c1ccncc1)N2` (stereo not drawn): the inhibition was 61.3% (active).
As for `COc1cc(CN2CCN(Cc3ccc([N+](=O)[O-])cc3)CC2)c([N+](=O)[O-])cc1OC`, the inhibition is 56.3% (active).
Consider `Cc1nc2ccc(NC(=O)c3cc(S(=O)(=O)N4CCOCC4)ccc3C)cc2s1`, for which the inhibition is 5.6% (inactive).
In the case of `CCCCC(=O)OCC(=O)c1[nH]c(C)c(C(C)=O)c1C`, the inhibition is -12% (inactive).
For the molecule `O=C(CSc1nnc2ccccn12)Nc1ccc2c(c1)OCO2`, the inhibition is 13.7% (inactive).
As for `Oc1cccc(/C=N/Nc2cccc3cccnc23)c1`, the inhibition was 20.3% (inactive).
As to `O=C(CSc1ccc(Cl)cc1)Nc1cccc(-c2nc3ncccc3o2)c1`, the inhibition was -3.6% (inactive).
For the molecule `O=C(Oc1ccc(Cl)c2ccccc12)N1CCCCC1`, the inhibition was -3.1% (inactive).
Consider `O=C(O)c1cccc(N2C(=O)c3cccc(Oc4ccc(Cl)cc4)c3C2=O)c1`, for which the inhibition is -8.6% (inactive).
Take `Cc1cc(NC(=O)COC(=O)C2COc3ccccc3O2)no1` (stereo not drawn): the inhibition was -4.4% (inactive).
For `COc1ccc2[nH]c(=O)c(CN(C(=O)C3CCCO3)c3ccc(C)cc3)cc2c1` (stereo not drawn), the inhibition is 50% (active).
With `C=CCOc1c(Br)cc(CNc2ccc(NC(=O)C(C)C)c(OC)c2)cc1OC`, the inhibition was 41.7% (inactive).
To `COC(=O)C(C(C)=O)C1=C/C(=N\S(=O)(=O)c2ccc(C)cc2)c2ccccc2C1=O` (stereo not drawn) belongs 18% (inactive); to `Cc1cc(C)c(C(=O)/C=C/C=C/c2ccccc2)c(=O)[nH]1`, 22.8% (inactive); to `Cc1ccc([N+](=O)[O-])cc1S(=O)(=O)NCCc1c(C)[nH]c2c(C)cccc12`, -3% (inactive).
Under `Cc1ccc(NCc2ccccc2)cc1` stands 9.2% (inactive).
In the case of `CC(c1ccco1)N(C(=O)c1ccc(C(F)(F)F)cc1)c1ccccn1` (stereo not drawn), the inhibition is 8.9% (inactive).
With `CCOc1ccc(C(=O)CC(Sc2ccc(C)cc2)C(=O)O)cc1` (stereo not drawn), the inhibition is -4% (inactive).
Turning to `Cc1cccc2cn[nH]c12`, the inhibition was -8.9% (inactive).
In the case of `COc1cc(C2C3=C(Nc4ncnn42)c2ccccc2CC3)cc(OC)c1OC` (stereo not drawn), the inhibition was 51.9% (active).
Take `CN1C(=O)CC(N2CCC(C(N)=O)CC2)C1=O` (stereo not drawn): the inhibition is -4% (inactive).
For `COc1cc(NC(=O)C2CCCCC2)c2ncccc2c1`, the inhibition is 4.2% (inactive).
With `COc1ccc(NC(=S)Nc2ccc(OC(F)F)cc2)cn1`, the inhibition was 58.2% (active).
In the case of `Nc1nc(SCc2c(Cl)cccc2Cl)n[nH]1`, the inhibition was -8.6% (inactive).
Take `COc1cc(C(=O)O/N=C2/C=C(C)C(=O)C=C2C)cc(OC)c1OC`: the inhibition is 53.5% (active).
As for `COC(=O)Nc1cccn(Cc2c(Cl)cccc2Cl)c1=O`, the inhibition was 58.7% (active).
For the molecule `N#Cc1c(Nc2ccccc2)sc(C(=O)c2ccc(F)cc2)c1N`, the inhibition is 1.5% (inactive).
Under `CC1CC1C(=O)OCC(=O)NCc1ccc(Cl)cc1Cl` (stereo not drawn) stands -7.7% (inactive); under `Nc1nc(SCC(=O)NCCO)nc2sc3c(c12)CCCC3`, 5.1% (inactive).
In the case of `CC(NC(=O)C1CCCN(S(=O)(=O)c2cnc[nH]2)C1)c1ccccc1` (stereo not drawn), the inhibition is -0.1% (inactive).
With `CC(=O)Nc1ccc(S(=O)(=O)N=S(C)(C)=O)cc1`, the inhibition was 15.7% (inactive).
For the molecule `CCOc1ccc(NCCC#N)cc1`, the inhibition is 2.3% (inactive).
Consider `O=C1c2ccccc2-c2onc3c(Oc4ccccc4)cc(O)c1c23`, for which the inhibition is -4.7% (inactive).
Turning to `CC/C(CC(=O)C(F)(F)F)=N\NC(=O)/C(C#N)=C/N(C)C`, the inhibition is -0.8% (inactive).
As for `Cc1ccc2c(c1)/C(=N/N1C(=O)c3ccccc3C1=O)C(=O)N2`, the inhibition is 8.4% (inactive).
To `Oc1c(Cl)cc(Cl)cc1C=Nc1ccc2c(c1)OCCO2` belongs 25% (inactive); to `COc1cccc(N2CCN(c3ccc(S(=O)(=O)N4CCCC4)cc3)CC2)c1`, 18.6% (inactive); to `O=C(COc1cccc(C(F)(F)F)c1)N1CCN(c2ccccc2O)CC1`, -5.8% (inactive).
With `CCOc1cc(NC(=S)NC)c(OCC)cc1NC(=O)c1ccco1`, the inhibition is 49.7% (inactive).
`O=C(OC1CCN(c2ncc(C(F)(F)F)cc2Cl)CC1)c1ccc(Cl)cc1`: the inhibition was 7.7% (inactive).
Consider `O=[N+]([O-])c1ncccc1Oc1nc(-c2cccnc2)nc2ccccc12`, for which the inhibition was 65.8% (active).
For the molecule `CC(C)C(OC(=O)c1cccs1)C(=O)NCc1ccco1` (stereo not drawn), the inhibition was 1.8% (inactive).
In the case of `CC(=O)Nc1ccc(-c2nc(C)c(C(C)=O)n2O)cc1`, the inhibition was 22.6% (inactive).
Regarding `O=C(c1ccc(Cl)cc1Cl)N1CCC(c2nc3c(nnn3Cc3ccco3)c(=O)[nH]2)CC1`, the inhibition was 14.6% (inactive).
For the molecule `CCOc1ccc2nc(NC3=NCN(Cc4ccco4)CN3)nc(C)c2c1`, the inhibition was -0.5% (inactive).
On to `COc1ccc(/C=C(\C#N)C(=O)NCCc2ccccc2)cc1OCc1ccccc1`, for which the inhibition is -4.6% (inactive).
For the molecule `COc1cc(C2C(C(C)=O)=C(O)C(=O)N2CCc2c[nH]c3ccccc23)ccc1O` (stereo not drawn), the inhibition is 21.6% (inactive).
To `COc1cc(CNc2ccc(O)cc2)cc(Br)c1OCc1ccccc1F` belongs 57.4% (active); to `Cc1ccc(CN(Cc2ccco2)C(=S)Nc2ccccc2C)cc1`, 8.6% (inactive).
Under `c1ccc(N2CCN(c3nc4ccccc4n4cnnc34)CC2)cc1` stands 10% (inactive); under `O=C(O)C1=C[C@H](c2ccccc2)C[C@H](OCc2ccc(CO)cc2)O1`, 2.2% (inactive); under `O=C(C/C=N/OCc1ccccc1F)c1cnc(-c2ccc(Cl)cc2)s1`, 1.3% (inactive).
As for `O=C(NC1CCCCC1)C1CCN(S(=O)(=O)c2cccs2)CC1`, the inhibition was 5.6% (inactive).
With `COc1ccc(NC(=O)CSc2nc3c(c(=O)n2-c2ccccc2)SCC3)c(OC)c1`, the inhibition is 2.7% (inactive).
Take `C#Cc1ccc([C@@H]2C=C(C(=O)O)O[C@H](OCc3ccc(CO)cc3)C2)cc1`: the inhibition was 0.7% (inactive).
Consider `Cc1ccc(C(=O)NCc2ccccc2)cc1Br`, for which the inhibition is 12.6% (inactive).
Regarding `CCOc1cc(/C=C2/N=C(C)C(C(=O)OC)=C2O)ccc1O`, the inhibition is 31.3% (inactive).
Regarding `Cc1csc(NC(=O)C2C3C=CC(O3)C2C(=O)O)n1` (stereo not drawn), the inhibition is 5% (inactive).
For the molecule `c1ccc(-c2cc(-c3nc4ccccc4[nH]3)c3ccccc3n2)cc1`, the inhibition was 12.1% (inactive).
Take `O=S1(=O)Nc2c(ccc3cccnc23)-c2ccccc21`: the inhibition was 69.5% (active).
Regarding `CC(=O)N1CCc2cc(S(=O)(=O)NC(CC(C)C)C(=O)N3CCn4c3nc3ccccc34)ccc21` (stereo not drawn), the inhibition was 6.2% (inactive).
Regarding `CCOc1cc(NC(=S)Nc2ccc(Cl)cc2)c(OCC)cc1NC(C)=O`, the inhibition was 55.9% (active).
`Cc1ccc(S(=O)(=O)Cc2ccc(C(=O)N3CCc4ccccc4C3)o2)cc1`: the inhibition was -0.7% (inactive).
For `COC(=O)c1cc(=O)n(Cc2cccs2)c(=Nc2ccc(F)cc2)s1`, the inhibition was -2% (inactive).
`Cc1c(Br)c([N+](=O)[O-])nn1CC(=O)NCCc1c[nH]c2ccccc12`: the inhibition was 6.1% (inactive).
To `COC(=O)/C=C(\C)NC(=O)c1ccc(F)cc1` belongs 12.4% (inactive); to `CCn1c(SCC(=O)N/N=C/C=C/c2ccco2)nnc1-c1ccc(OC)cc1`, 52.6% (active).
With `COc1ccc(NC(=S)Nc2cccc(Cl)c2)cc1OC`, the inhibition was 61.4% (active).
As for `CCc1ccc(C(=O)CSc2ncn[nH]2)cc1`, the inhibition was -20.5% (inactive).
For the molecule `CCOC(=O)c1oc2ccccc2c1NC(=O)COC`, the inhibition was -10.9% (inactive).
As for `CCOC(=O)CNC(=O)Nc1ccccc1C(=O)OC`, the inhibition is -7.2% (inactive).
In the case of `O=C1ON=C(c2ccccc2)/C1=C/c1ccc(-c2ccccc2[N+](=O)[O-])o1`, the inhibition was -11% (inactive).
As for `CCOc1cc2[nH]c(=S)n(C3CC3)c(=O)c2cc1OCC`, the inhibition is 2.9% (inactive).

The record behind these values is PubChem BioAssay AID1220 (Sanford-Burnham Center for Chemical Genomics, 2008).
